According to PubChem BioAssay AID1619 (SRMLSC, 2009):
In all, about 220,000 compounds went through this assay and about 830 (0.38%) were called active.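 Rule for the calls: active = compound inhibiting the enzyme by more than half at any dose during confirmatory dose-response retesting; inconclusive = strong single-dose inhibitors picked by rank but not retested; inactive = the rest.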 Not all results are given here. Entries with a potency or affinity are not part of this list.

target: Leucine aminopeptidase (Plasmodium falciparum (isolate 3D7)) (UniProt Q8IL11); experiment: P. falciparum M17LAP inhibitors, primary screen, biochemical, fluorogenic H-Leu-NHMec substrate, 1536-well (AID 1619); settings: recombinant M17LAP, H-Leu-NHMec fluorogenic kinetic assay; at 30 µM; active compounds read high;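 note: plate controls were full reaction with DMSO carrier for no effect and no enzyme background for full effect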
Sequence (Q8IL11 whole entry, looked up): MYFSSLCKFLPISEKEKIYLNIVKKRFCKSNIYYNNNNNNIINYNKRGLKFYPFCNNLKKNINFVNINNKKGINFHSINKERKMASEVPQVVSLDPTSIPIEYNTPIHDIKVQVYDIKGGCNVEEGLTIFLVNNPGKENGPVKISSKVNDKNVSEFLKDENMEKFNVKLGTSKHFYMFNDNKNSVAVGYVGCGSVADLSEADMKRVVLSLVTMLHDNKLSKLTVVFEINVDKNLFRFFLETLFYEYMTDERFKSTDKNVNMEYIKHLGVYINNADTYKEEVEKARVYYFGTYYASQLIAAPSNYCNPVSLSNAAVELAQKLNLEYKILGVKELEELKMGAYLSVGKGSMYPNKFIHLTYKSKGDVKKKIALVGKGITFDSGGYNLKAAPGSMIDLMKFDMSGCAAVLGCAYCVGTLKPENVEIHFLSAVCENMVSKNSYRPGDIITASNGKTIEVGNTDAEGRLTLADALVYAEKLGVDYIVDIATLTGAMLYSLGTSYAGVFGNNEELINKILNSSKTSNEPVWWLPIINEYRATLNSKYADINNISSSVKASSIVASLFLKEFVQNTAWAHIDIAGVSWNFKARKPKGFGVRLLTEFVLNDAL

inhibition, inactive:
O=C(CCCOc1ccccc1)Nc1ccccc1C(F)(F)F -17.7%
O=C1CC(c2ccccc2)=NN1c1nc(-c2ccccc2)cs1 -0.33%
CCOC(=O)c1ccc(NC(=O)CN2C(=O)CSC(C)C2=O)cc1 (configuration not stated) 37%
CCOc1ccc(NC(=O)CN2C(=O)C(C)SC(C)C2=O)cc1 (configuration not stated) 5.98%
CC1SC(C)C(=O)N(CC(=O)Nc2ccc3c(c2)OCO3)C1=O (configuration not stated) 35.2%
CCC1SC(CC)C(=O)N(CC(=O)NCc2ccc(F)cc2)C1=O (configuration not stated) 7.04%
CC1SCC(=O)N(CC(=O)Nc2ccc3c(c2)OCCO3)C1=O (configuration not stated) 2.2%
COc1ccc(NC(=O)CN2C(=O)C(C)SC(C)C2=O)c(OC)c1 (configuration not stated) 26.5%
O=C(CN1C(=O)CSCC1=O)NCc1ccc(F)cc1 18.6%
CCOc1ccc(NC(=O)CN2C(=O)CSC2=O)cc1 54.4%
CCOC(=O)C1(CCSC)NC(c2ccco2)C2C(=O)N(C)C(=O)C21 (configuration not stated) -0.76%
CC(=O)c1sc(N2CCOCC2)nc1-c1ccccc1 9.61%
OCCC1CN(Cc2nc(-c3ccccc3)cs2)CCN1C1CCCC1 (configuration not stated) 7.26%
Cc1c(-c2ccccc2)oc2c(C(=O)OCC(=O)Nc3cccc(F)c3)cccc2c1=O 2.04%
CCOC(=O)c1ccc(NC(=O)c2cccc(C)c2[N+](=O)[O-])cc1 0.85%
CCCCN(CC)S(=O)(=O)c1ccc(C(=O)N(CCCN(C)C)c2nc3cc(C)cc(C)c3s2)cc1 -3.97%
CC(=O)Nc1cccc(C(=O)OCc2ccc([N+](=O)[O-])cc2)c1 1.17%
Cc1cccc(Nc2nnc(C)c(=O)n2N)c1 8.38%
O=c1[nH]c2ccc(S(=O)(=O)N3CCN(c4ccccc4)CC3)cc2[nH]c1=O 40.2%
O=c1[nH]c2ccc(S(=O)(=O)N3CCCCC3)cc2[nH]c1=O 38.3%
COC(=O)NCc1ccc2c(c1)OCO2 2.83%
COCC(=O)NCc1ccc2c(c1)OCO2 -6.02%
COc1ccc(OCCCC(=O)Nc2cccc(SC)c2)cc1 1.34%
Nc1c(C(=O)C2CC2)sc2nc(-c3ccccc3)cc(C(F)(F)F)c12 -0.94%
O=c1cc(O)c2sc3nc(-c4ccccc4)cc(C(F)(F)F)c3c2[nH]1 -7%
Cc1cc(C)cc(N(C(=O)c2sc(C)nc2C)C(C(=O)NC(C)(C)C)c2ccncc2)c1 (configuration not stated) 0.85%
FCCCOc1ccc(/C=N/OCc2ccc(Cl)cc2Cl)cc1 11.5%
